# PubChem BioAssay AID1347075 (National Center for Advancing Translational Sciences (NCATS), 2019)
# Screen size: about 400,000 compounds; about 5,500 (1.4%) were called active. About 9% were inconclusive and are not listed. Calls follow the shape of the dose curve; as a rule, active = well fitted cell-killing curve with a large enough effect; inconclusive = small, poorly fitted or top-dose-only effect, or effect the other way; inactive = flat fitted curve, though single readings scatter. This excerpt belongs to a sample that is enriched for actives.
# Experiment: qHTS assay for MDR1-selective chemotherapeutics: Primary screen using the parental adenocarcinoma cell KB-3-1; also: nearly all actives have a fitted effect of over 60% in size
# Conditions: KB-3-1 viability, CellTiter-Glo ATP luminescence, 72 h; series mostly up to 46.1 µM; activity change, negative = cytotoxic: at the top concentration
# In short: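 KB-3-1 parental drug-naive adenocarcinoma cells in DMEM/10% FBS, incubated 72 h at 37 C with pin-transferred compounds across a concentration series. Viability by CellTiter-Glo luminescence; concentration-response curves fitted after normalization.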
# % is scaled to controls: 0 for no effect and ±100 for the full control effect; potency is read from the fitted curve at half-maximal effect.
Structure (SMILES),"activity change, negative = cytotoxic",Potency
O=C(NCC(c1ccc(Cl)cc1)N1CCOCC1)c1ccccc1F (centres undefined),-21.3% (inactive),
COc1ccc(C2C(C(C)=O)=C(O)C(=O)N2CCc2c[nH]c3ccccc23)cc1 (centres undefined),-2.52% (inactive),
CCOC(=O)C(=Cc1ccccc1)C(=O)c1ccccc1,,20.6 µM (active)
CCOC(=O)c1cc2c(ccn2C)n1CC(=O)N1CCC(C)CC1,,23.1 µM (active)
CCSc1ncc(Cl)c(C(=O)Nc2c(C(=O)c3ccccc3)oc3ccccc23)n1,1.5% (inactive),
Cc1ccc(C)c(N2CCN(S(=O)(=O)c3ccc4c(c3)C(C(C)C)C(=O)N4)CC2)c1 (centres undefined),-22.4% (inactive),
O=C(CN1CCCCCC1)Nc1ccc(S(=O)(=O)N2CCCCC2)cc1,-4.68% (inactive),
COCCN(Cc1ccco1)C(=O)Cn1ncc2c([nH]c3ccccc32)c1=O,0% (inactive),
COc1ccc(-c2ccc3ncnc(NCc4cccs4)c3c2)cc1OC,-8.64% (inactive),
Cc1cccc(C(=O)N2CCc3cc(CNC(=O)Cc4ccc(F)cc4)ccc32)c1,3.89% (inactive),
CCc1ccc(N(CC)C(=O)CCn2cnc3onc(-c4ccc(F)cc4)c3c2=O)cc1,1.49% (inactive),
COc1ccc(C)cc1N(CC(=O)N1CCC(C)CC1)S(=O)(=O)c1ccc(C)cc1,19.4% (inactive),
CCCCCc1c(Cc2ccccc2)ncn1CCc1ccccc1OC,,16.4 µM (active)
O=C(CCC(=O)N1CC2CCCN2c2ccccc21)NCc1ccccc1Cl (centres undefined),-1.48% (inactive),
CCS(=O)(=O)N1CCC(n2c(C)nc3cccnc32)CC1,6.58% (inactive),
CN(Cc1ccccc1)S(=O)(=O)c1ccc(F)c(C(=O)Nc2cccc(Cl)c2Cl)c1,6.97% (inactive),
COc1cc(NC(=O)c2ccccc2)c(OC)cc1NC(=O)Cc1ccccc1,5.6% (inactive),
CC(=NNC(=O)c1ccc2nc[nH]c2c1)c1ccc(Br)cc1,-11.4% (inactive),
O=C(CSc1nnc(CNC(=O)c2ccccc2)n1-c1ccc(F)cc1)Nc1ccccc1F,0.161% (inactive),
Cc1ccccc1-c1nc(CS(=O)(=O)CC(=O)Nc2cc(Cl)cc(Cl)c2)c(C)o1,-9.7% (inactive),
CCN(CC)CCCNC(=O)c1cc2c(=O)[nH]c3ccc(C)cc3c2s1,-17.6% (inactive),
O=S(=O)(c1ccc(Br)cc1)c1nnn2c1nc(N1CCOCC1)c1sccc12,-10.3% (inactive),
O=C(Nc1ccccc1Cl)/C(Cl)=C(\Cl)S(=O)c1ccccc1 (centres undefined),,6.51 µM (active)
O=C(CSc1cn(CC(=O)N2CCOCC2)c2ccccc12)Nc1ccccc1,6.27% (inactive),
CC1(C)CC(N2CCN(C(c3ccccc3)c3ccccc3)CC2)=CC(=[N+]2CCCCC2)C1,,0.517 µM (active)

Structure (SMILES),"activity change, negative = cytotoxic",Potency
CCc1cnc2c(c1SCC(=O)c1ccccc1)c(=O)n(C)c(=O)n2C,9.68% (inactive),
O=S(=O)(NCC(c1ccccc1)N1CCc2ccccc21)c1ccccc1 (centres undefined),-19.2% (inactive),
N#Cc1nc(/C=C/c2ccc(F)cc2)oc1NCc1ccc(F)cc1,2.53% (inactive),
Cc1cccnc1NC(=O)c1cccc(S(=O)(=O)N2CCN(c3ccc(F)cc3)CC2)c1,,20.6 µM (active)
COC(=O)c1ccc(NC(=O)c2cc(S(=O)(=O)N3CCC(C)CC3)cn2C)cc1,-7.89% (inactive),
O=C(c1cnn2c1NC(=C1CC1)C=C2C(F)F)N1CCc2ccccc2C1,0% (inactive),
CC(=O)c1ccc(NC(=O)COc2ccccc2-c2nc(-c3ccccc3)no2)cc1,17.8% (inactive),
COc1ccccc1NC(=O)C1=C(C)Nc2nc(SCC(=O)c3ccc(C)cc3)nn2C1c1ccccc1C (centres undefined),19.5% (inactive),
CC1=C(C(=O)OCc2ccc(C)cc2)C(c2c(Cl)cccc2Cl)CC(=O)N1 (centres undefined),1.29% (inactive),
COc1ccc(NS(=O)(=O)c2ccc(NC(C)=O)cc2)cc1OC,,14.6 µM (active)
Cc1ccc(NC(=O)Nc2sc3nc4n(c(=O)c3c2C)CCC(C)CC4)c(Cl)c1 (centres undefined),-1.46% (inactive),
O=[N+]([O-])c1ccccc1S(=O)(=O)Nc1cccc2cccnc12,0% (inactive),
COc1ccc(S(=O)(=O)Nc2ccc3oc(C)c(C(C)=O)c3c2)cc1,,3.26 µM (active)
COc1ccc(C2C(C#N)=C(N)Oc3cc(N)ccc32)cc1OC (centres undefined),,16.4 µM (active)
O=C(NNC(=O)c1ccc(Cl)nc1)c1ccc(Br)cc1,2.64% (inactive),
Cn1ccc2cc(S(=O)(=O)N3CCCC(C(=O)NCc4ccccc4F)C3)ccc21 (centres undefined),-9.83% (inactive),
CN(N=O)c1ccc(C=C2c3ccccc3-c3ccccc32)cc1,7.77% (inactive),
N#CC(C#N)=CN=c1ccn(Cc2ccc(Cl)cc2Cl)cc1,,16.4 µM (active)
COc1ccc(C)c(Cn2c(-c3nonc3N)nc3ccccc32)c1,,2.31 µM (active)
O=[N+]([O-])c1c(NCCO)cc(Sc2nc3ccccc3s2)c2nonc12,,inactive
COc1cc(NC(=O)CCn2nc(C)cc2C)cc(OC)c1OC,14.8% (inactive),
CCOc1ccc(-c2cc3c(=O)n(CC(=O)NCc4ccc(OC)cc4)ccn3n2)cc1,0.871% (inactive),
CCN(C(=O)c1ccc(Br)cc1)c1ccccc1,-3.05% (inactive),
CCn1c(/C=C/c2ccc([N+](=O)[O-])o2)nc2ccccc2c1=O,,3.26 µM (active)
CCc1ccc2oc(-c3ccc(NC(=O)c4cc5ccccc5o4)cc3)nc2c1,-12.6% (inactive),

Structure (SMILES),"activity change, negative = cytotoxic",Potency
O=C(CSc1nnc(-c2ccncc2)n1-c1ccccc1)Nc1ccc(Cl)c(Cl)c1,-0.827% (inactive),
Cc1cccc(-n2c(=O)c3c(c4cc(C)ccc4n3C)n(CC(=O)Nc3ccccc3Cl)c2=O)c1,-6.17% (inactive),
Cc1cc(C)c(C(=O)CSc2nc(C)cc(=O)[nH]2)c(C)c1,-6.29% (inactive),
CC1=C(C(=O)OCC2CCCCC2)C(c2c(F)cccc2Cl)CC(=O)N1 (centres undefined),12.9% (inactive),
CN(C)c1ccc(/C=C2\C=Cc3ccccc32)cc1Br,11% (inactive),
CSc1nc(-c2ccccc2)nc(C(Cl)Cl)n1,,2.91 µM (active)
Fc1ccccc1Cc1ccc(Cl)nn1,4.26% (inactive),
O=C(CC(O)(C(F)(F)F)C(F)(F)F)Nc1ccc(Cl)c(Cl)c1,,5.17 µM (active)
CCCOc1cccc(C(=O)Nc2cccc(NC(=O)c3ccc(C(C)(C)C)cc3)c2)c1,7.31% (inactive),
CCOc1ccc(/C=C(\C#N)c2nc3ccccc3c(=O)[nH]2)cc1OC,8.7% (inactive),
N#CC1=C(SCc2ccccc2)NC(=O)C(C#N)C12CCCC2 (centres undefined),,11.6 µM (active)
Cc1ccc(CNC(=O)c2c(O)nc3c(C)cccn3c2=O)cc1,-7.52% (inactive),
CC(=O)c1ccc(NS(=O)(=O)c2ccc(-c3cc(C)no3)s2)cc1,5.1% (inactive),
COc1cccc(CNC(=O)c2nnn(CC(=O)Nc3cc(C)ccc3C)c2N)c1,6.77% (inactive),
N#Cc1ccc(C(=O)Nc2nc(-c3cccs3)c(C(=O)C(F)(F)F)s2)cc1,,5.8 µM (active)
c1ccc(CNCc2ccc(CNCc3ccccc3)cc2)cc1,1.49% (inactive),
COC(=O)c1ccccc1NC(=O)c1cnn(-c2ccc(F)cc2)c1-n1cccc1,-3.94% (inactive),
Cc1ccc2nc(COc3cccc(NC(=O)c4cccc(Cl)c4)c3)cc(=O)n2c1,2.14% (inactive),
COc1ccc(C)cc1Nc1nc2ccccc2c2nnc(C)n12,-1.35% (inactive),
CCN(CC)CCOc1ccc2c(c1)C(=NNC(=O)c1ccccn1)c1cc(OCCN(CC)CC)ccc1-2,,14.6 µM (active)
O=c1[nH]c(CCl)nc2cc(-c3ccc(Cl)cc3)sc12,,9.2 µM (active)
Cc1cccc(-n2ncc(C(=O)N3CCC(C)CC3)c2C2CCN(C(=O)OC(C)(C)C)CC2)c1,1.23% (inactive),
CN1CCN(c2ccc(NC(=O)c3ccc4c(c3)OCCO4)cc2Cl)CC1,-15.3% (inactive),
CCOC(=O)c1nc(-c2ccc3c(c2)OCO3)[nH]c1C,,13 µM (active)
CSc1ccc(CCNC(=O)c2ccc3c(c2)nc2n3CCOC2)cc1,-7.69% (inactive),

Structure (SMILES),"activity change, negative = cytotoxic",Potency
CN(C(=N)N)c1ccc(/C=C2\C=Cc3ccccc32)cc1,-3.23% (inactive),
O=C(OCC(=O)N1CCN(C(=O)c2ccco2)CC1)c1cccc(O)c1,-20% (inactive),
CC(=O)OC1=C(C(C)=O)N(Cc2ccccc2)S(=O)(=O)c2ccccc21,-6.94% (inactive),
O=C1CC(c2ccc(F)cc2F)c2cc3c(cc2N1)OCO3 (centres undefined),-20.2% (inactive),
CNCCCOc1cc2nc(N3CCCN(C)CC3)nc(NC3CCN(C)CC3)c2cc1OC,0.554% (inactive),
CCN(CC)CCNCC(=O)Nc1ccc(Oc2ccccc2)cc1,-6.12% (inactive),
Cc1cc(C)cc(Nc2ncnc3onc(-c4ccc(F)cc4)c23)c1,-3.07% (inactive),
Brc1cccc[n+]1Cc1cccc(C[n+]2ccccc2Br)c1,-4.59% (inactive),
O=C(/C=C/c1ccccc1)N1CCN(Cc2cc(=O)n3nc(-c4ccccc4F)sc3n2)CC1,-7.72% (inactive),
Cc1ccc(CNC(=O)CSC2=Nc3ccccc3C3=NC(C)C(=O)N23)cc1 (centres undefined),2.68% (inactive),
CCc1cccc(C)c1NS(=O)(=O)c1cc(Br)cnc1N,3.61% (inactive),
O=C(c1ccco1)N(Cc1cccs1)c1ccc(O)cc1,3.03% (inactive),
CC1(C(=O)NS(=O)(=O)c2ccccc2)CCN1C(=O)C/C=C/c1ccccc1 (centres undefined),0% (inactive),
CCOC(=O)c1c(C)oc2nc(C)nc(N(CC(C)C)CC(C)C)c12,3.41% (inactive),
CCCCCn1c(=O)[nH]c2cc(C(=O)NCCN(C)CCCC)ccc2c1=O,-5.66% (inactive),
CCOC(=O)c1cc2ccccc2n1CC(=O)c1ccccc1,16.5% (inactive),
CCc1ccc(CCC(=O)Nc2ccc(S(N)(=O)=O)cc2)o1,11% (inactive),
COCCn1cnc2c1c(=O)n(Cc1ccc(Br)cc1)c(=O)n2Cc1ccccc1,6.16% (inactive),
Cc1cccc(C(=O)NCCc2nc3ccccc3n2Cc2ccccc2Cl)c1,-12% (inactive),
Cc1ccc(Cn2c(C)c3cnn(CC(=O)NCc4ccccn4)c(=O)c3c2C)cc1,-23.7% (inactive),
CCN(CC)S(=O)(=O)c1nnc(NC(=O)COc2ccccc2Cl)s1,11.8% (inactive),
COc1ccc(CNC(=O)c2ccc3c(O)c(S(=O)(=O)c4ccccc4)c(=O)[nH]c3c2)cc1,3.06% (inactive),
CCc1ccc(NC(=O)c2cc(S(=O)(=O)NC3CCCCCC3)ccc2F)cc1,-5.14% (inactive),
CCN(C(=O)c1sc2cc(OC)ccc2c1Cl)c1ccccc1,,20.6 µM (active)
